From the supplement of paper PMC6555819

Tested on: VDR:RXRa (NR concentration 270 nM, RXRa partner concentration 90 nM)
Experiment: PBM binding z-score (relative to random genomic background probes); higher = stronger binding; sequences stand for … in GC…GCGATTGACAGCGTAGAATGAAGG
Procedure: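 Protein-binding microarray (Agilent 4x180K custom design, double-stranded 60-nt probes: 5' GC cap, 34-nt variable region, 24-nt constant primer region; full probe sequence given). Purified or IVT nuclear receptor:RXRα heterodimers (3:1 NR:RXRα, mostly 270:90 nM) or homodimers were incubated for 1 h in PBS with 2% milk and no ligand, then detected with Alexa488 antibodies. Fluorescence from o1-orientation probes (~5 replicates averaged) was converted to z-scores against 500 random hg19 background probes. Variable regions are seed direct-repeat (DR0–DR5) sites, all their single-nucleotide variants and half-site ablations.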

| Sequence | PBM binding z-score |
| --- | --- |
| CCTTACGGGTCACTGACAGGTTATAGCTTTTGGA | 3.56 |
| CGTCCACGGTCAATGCTAGGTCAGTGAAAGCATT | 0.36 |
| TGAATGAGGTTAAAGATCAGGGTACGTGGCGTCG | 2.38 |
| TCTATTAGTTGATTAGGGCCACCGAAACAGCGGA | 0.782 |
| CCCGACAGGTGAAAGGTAACTCAGTCTGGTACGC | 0.836 |
| CCTGCTAGGTCAATGGTCAGTTAAAGCAGCTCGC | 0.89 |
| CGTCCAAGGTCAAAGCTCAGTGAAGAGATGACGG | 3.77 |
| TCTTGCAGATCAACAGGAGGTTAAGAAAGATCGA | 0.489 |
| CCGACTGGCGCATAAGGTTACCATAAGCCAGCCC | -0.0103 |
| CCTAGCAGGCCAGGGCCACTCAAGCATTTCGCTT | -1.03 |
| GCTTGTAGTTCAAGGTTAAGAAAGACTAAGCTAA | 1.46 |
| CGTCCAAGGTCATAGGAGGTGAGTGAAGACAGAT | 4.7 |
| CTCGAAAGGTCGTGCTCAGCTGAGTATACCAAAC | 3.17 |
| AGAACGAGGGCAATGAGCTGATAGCACGGGTGGC | -0.0572 |
| ATATGTAGGTTACATCCGGGGCATTCAGGCTATG | 1.23 |
| TCATATAGGTAAAAAGTGAAAGTCGGTGTGGTAA | 0.783 |
| ATCGAAAGGTCGTGAGGTGAGTATACAGAAAGGC | 3.69 |
| TCTTGTAGATCAGCAGCTTAAGAAAGCTGGCCAA | -0.232 |
| CGTCCAAGGTCAGAGAGGTCAGTGCATGCCGAGT | 7.42 |
| CCTATTAGTTGACCATAAGGGCGACCGAAGCTCG | 0.426 |

| Sequence | PBM binding z-score |
| --- | --- |
| GCGACTGGGGCATCAGAAGGTTACCATAACTTAA | 0.169 |
| CGGCCAAGGTCAGAGAGGTCAGTGAATGCCGAGT | 7.41 |
| GATTGTAGATCAAGGTTAAGAAAGACTAAGCTAA | 0.0632 |
| ATGTGTAGGTTAAGGGTCATTCAGGTTGGTTCGC | 5.79 |
| CGTCAAAGTTCAACTAAGGTAACGTAAAGCACGC | 4.74 |
| TCTGCTAGGTCAACGATGGTCAGCTCATCTGCTA | 1.65 |
| CTACCAAGGTGAACAAGGTAGTTGATTACTATTC | 1.45 |
| TGAATGAGGTTACAAGATCAGGGAACGTTGCAAA | 0.984 |
| CCTACTGGGCCAGCAGGTCATTGATATCAACGTT | 1.26 |
| GCAGACAGGTGGAACGCAGGTAACTCAGGGTGGC | -0.675 |
| AGAATGAGGCTATACGTAGATCAGGGAAGAAAGT | -0.45 |
| TCATACAGGTAAAGGTGAAAGTCGAACGATATGA | 1.13 |
| ATCTCTAGGTAACCAAGATCAGTGAATGCCGAAC | 0.294 |
| CAAACTAGGTCAAAGGTAAAAGTCGAGCCAACCA | 2.98 |
| TCTTTTAGTTGAAGGGCAACCGACGAGTCCGTTT | 0.995 |
| TCATATAGGTAATACAGGTCAAAGTCGGCATCTA | 4.07 |
| TCTTGTAGATCAAAGGTTAAAAAAGCCGAAGCCT | 1.64 |
| ACAGACACGTGATGAAGGTAACTCAGGCTATCAT | 0.0575 |
| ATATGTAGGTTAGCTGGGGTCAGTCAGACTAGGC | 4.52 |
| TAGCCTAGGTGATTCAGGGGCCAGTATAGAAAGC | -0.381 |
